Results as given in PubChem BioAssay (NCATS).
Inconclusive results are not listed. Active and inactive are the calls of the source. Calls come from the whole dose curve; as a rule, active = well fitted curve in the direction sought with a large enough effect; inconclusive = small, poorly fitted or top-dose-only effect, or another doubt; inactive = no such curve, though single readings can be large; an effect the other way counts as inactive or inconclusive.

Experiments:
[1] = Cellular Toxicity (caspase-3) Mesangial (AID 660); conditions: mesangial cells, normalized: DMSO 0%, 100 µM tamoxifen 100%; at 91.7 µM (top of the series);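 note: combined caspase 3 and 7 activity read by Caspase-Glo luminescence; cells exposed to compound for 16 h before the caspase read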
How it was run: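 Concentration-response qHTS: compound-induced rise in caspase 3/7 luminescence in human mesangial cells after 16 h, normalized to DMSO and 100 uM tamoxifen controls.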

[2] = Cellular Toxicity (caspase-3) SK-N-SH (AID 661);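 note: 0% = DMSO basal and 100% = 10 µM staurosporine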
How it was run: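 Caspase 3/7 activation is measured as a luminescence increase from aminoluciferin released by substrate cleavage in SK-N-SH cells after 16 hr compound treatment; values are AC50 from concentration-response curves.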

[3] = Cellular Toxicity (caspase-3) H-4-II-E (AID 663); conditions: H-4-II-E rat hepatoma, scaled: DMSO 0%, 100 µM tamoxifen 100%; at 92.2 µM (top of the series);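 note: cells exposed to compound for 16 hr before readout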
How it was run: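 Apoptosis induction is scored as increased luminescence from caspase 3/7 substrate cleavage in rat hepatoma H-4-II-E cells exposed to compound for 16 hr. Activity is scaled between DMSO and 100 uM tamoxifen.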

[4] = Cellular Toxicity (caspase-3) Hek293 (AID 664); conditions: HEK293 caspase-3 activation, DMSO = 0%, 100 µM tamoxifen = 100%; at 92.2 µM (top of the series);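 note: cells exposed to compound for 16 h at 37 °C before readout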
How it was run: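 Activation of caspase-3/7 is measured as increased luminescence from cleaved peptide-aminoluciferin substrate in HEK293 cells treated 16 hours at 37 °C. AC50 values come from Hill-equation fits of concentration-response data.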

[5] = Cellular Toxicity (caspase-3) N2a (AID 665);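 note: compound exposure lasted 16 h at 37 °C before readout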
How it was run: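 Plated mouse neuroblastoma N2a cells received titrated compounds for 16 h in complete medium. Caspase activity was then detected with a peptide-aminoluciferin luminescent reagent.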

[6] = Cellular Toxicity (caspase-3) NIH 3T3 (AID 666);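 note: 0% = DMSO basal and 100% = 100 µM tamoxifen stimulation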
How it was run: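 Concentration-response qHTS in NIH 3T3 mouse fibroblasts scores caspase-3/7 activation as rising luminescence after 16 hr compound exposure. Signals are scaled between DMSO-only and 100 uM tamoxifen.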

[7] = Cellular Toxicity (caspase-3) Renal Proximal Tubule (AID 667); conditions: Potency: caspase-3 activation;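 note: cells exposed to compound for 16 hours at 37 °C before detection; 0% = DMSO basal and 100% = 10 µM staurosporine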
How it was run: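 Caspase-Glo 3/7 read-out, rat primary kidney proximal tubule cells. Compound exposure 16 h, 37 °C; detection after 1 h at RT. Activity scaled to DMSO and 10 uM staurosporine.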

[8] = biological target: Cytochrome P450 3A4 (Homo sapiens) (UniProt P08684); experiment: qHTS Assay for Inhibitors and Substrates of Cytochrome P450 3A4 (AID 884); note: % is set by controls: 0 for no effect and ±100 for the full control effect; nearly all actives have a fitted effect of over 50% in size
How it was run: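 20 nM human CYP3A4 with 25 uM Luciferin-PPXE (at KM) in 200 mM KPO4, preincubated 10 min with compound; NADPH regeneration started a 60 min RT reaction. Luciferin detected by luminescence, normalized to 57 uM ketoconazole as full inhibition.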

[9] = Cell Viability - LYMP2-001 (AID 921);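 note: cells exposed to compound for 24 h at 37 °C; 0% = DMSO only and full inhibition = tetraoctylammonium bromide control wells; nearly all actives have a fitted effect of over 70% in size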
How it was run: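 A lymphoblastoid cell line of human origin was treated with library compounds across a concentration series for 24 hours, and viable cell number was estimated from ATP-driven luciferase light output. Hill modeling gave AC50.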

[10] = biological target: Cytochrome P450 3A4 (Homo sapiens) (UniProt P08684); experiment: qHTS Assay for Activators of Cytochrome P450 3A4 (AID 885); note: nearly all actives have a fitted effect of over 65% in size
How it was run: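 Quantitative HTS format: compounds preincubated with 20nM human CYP3A4 and Luciferin-PPXE substrate at KM, reaction started by NADPH regeneration, stopped after 60 min, luciferase luminescence read 20 min later.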

Sequence of Cytochrome P450 3A4 (Homo sapiens) (P08684 whole entry, looked up): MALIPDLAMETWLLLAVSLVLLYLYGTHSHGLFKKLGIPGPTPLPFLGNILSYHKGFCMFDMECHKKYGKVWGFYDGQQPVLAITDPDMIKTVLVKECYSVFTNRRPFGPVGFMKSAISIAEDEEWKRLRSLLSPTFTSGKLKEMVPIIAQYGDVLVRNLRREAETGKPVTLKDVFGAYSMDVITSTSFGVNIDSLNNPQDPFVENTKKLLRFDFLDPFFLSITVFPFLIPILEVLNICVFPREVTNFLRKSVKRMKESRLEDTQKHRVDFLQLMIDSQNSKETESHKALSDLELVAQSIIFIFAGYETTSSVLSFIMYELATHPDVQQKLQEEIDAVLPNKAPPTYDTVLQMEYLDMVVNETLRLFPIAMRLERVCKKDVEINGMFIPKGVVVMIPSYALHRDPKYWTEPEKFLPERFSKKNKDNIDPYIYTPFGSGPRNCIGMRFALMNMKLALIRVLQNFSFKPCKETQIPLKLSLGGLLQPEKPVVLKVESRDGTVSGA

C=Cc1ccccc1C=C
inactive: caspase-3 activation [1] 0.384% | outcome [2] | caspase-3 activation [3] 0.884% | caspase-3 activation [4] 1.48% | outcome [5] | outcome [6] | Potency [7] | Potency [8] | Potency [9]

COc1cccc(N)c1
inactive: caspase-3 activation [1] 2% | outcome [2] | caspase-3 activation [3] 4.32% | caspase-3 activation [4] 7.74% | outcome [5] | outcome [6] | Potency [7] | outcome [10] | Potency [9]

COC(=O)CCCC(=O)OC
inactive: caspase-3 activation [1] -0.518% | outcome [2] | caspase-3 activation [3] -0.182% | caspase-3 activation [4] -0.162% | outcome [5] | outcome [6] | Potency [7] | Potency [9]

COc1cccc2sc(N)nc12
inactive: caspase-3 activation [1] 1.13% | outcome [2] | caspase-3 activation [3] 0.718% | caspase-3 activation [4] -1.25% | outcome [5] | outcome [6] | Potency [7] | outcome [10] | Potency [9]

CCOc1cc(OCC)c(C(C)=O)cc1OCC
inactive: caspase-3 activation [1] -0.248% | outcome [2] | caspase-3 activation [3] 0.345% | caspase-3 activation [4] -0.553% | outcome [5] | outcome [6] | Potency [7] | outcome [10] | Potency [9]

NC=O
inactive: caspase-3 activation [1] -0.458% | outcome [2] | caspase-3 activation [3] 0.414% | caspase-3 activation [4] -1.11% | outcome [5] | outcome [6] | Potency [7] | Potency [9]

Cc1ccco1
inactive: caspase-3 activation [1] 0.332% | outcome [2] | caspase-3 activation [3] 1.57% | caspase-3 activation [4] -0.963% | outcome [5] | outcome [6] | Potency [7] | Potency [8] | Potency [9]

NC(=O)/N=N/C(N)=O
inactive: caspase-3 activation [1] -0.26% | outcome [2] | caspase-3 activation [3] 1.22% | caspase-3 activation [4] -1.75% | outcome [5] | outcome [6] | Potency [7] | outcome [10] | Potency [9]

C1CCCC1
inactive: caspase-3 activation [1] -0.162% | outcome [2] | caspase-3 activation [3] -0.556% | caspase-3 activation [4] 0.0682% | outcome [5] | outcome [6] | Potency [7] | Potency [8] | Potency [9]

Nc1cc([N+](=O)[O-])ccc1C(=O)O
inactive: caspase-3 activation [1] -0.673% | outcome [2] | caspase-3 activation [3] -1.05% | caspase-3 activation [4] -2.97% | outcome [5] | outcome [6] | Potency [7] | outcome [10] | Potency [9]

O=C(Cl)c1ccccc1[N+](=O)[O-]
inactive: caspase-3 activation [1] -1.02% | outcome [2] | caspase-3 activation [3] 1.33% | caspase-3 activation [4] 1.55% | outcome [5] | outcome [6] | Potency [7] | Potency [8] | Potency [9]

CNc1ccc([N+](=O)[O-])cc1
inactive: caspase-3 activation [1] 0.0307% | outcome [2] | caspase-3 activation [3] 0.918% | caspase-3 activation [4] -2.51% | outcome [5] | outcome [6] | Potency [7] | Potency [8] | Potency [9]

BrC(Br)C(Br)Br
inactive: caspase-3 activation [1] -0.634% | outcome [2] | caspase-3 activation [3] 0.661% | caspase-3 activation [4] -0.575% | outcome [5] | outcome [6] | Potency [7] | Potency [9]

CC(C)(C)c1ccc(OCC2CO2)cc1 (stereo not drawn)
inactive: caspase-3 activation [1] 1.34% | outcome [2] | caspase-3 activation [3] 0.475% | caspase-3 activation [4] -2.1% | outcome [5] | outcome [6] | Potency [7] | Potency [8] | Potency [9]

C(=C/c1ccccc1)/c1ccccc1
inactive: caspase-3 activation [1] 0.853% | outcome [2] | caspase-3 activation [3] 0.852% | caspase-3 activation [4] 5.17% | outcome [5] | outcome [6] | Potency [7] | Potency [8] | Potency [9]

Oc1cccc(Nc2ccccc2)c1
inactive: caspase-3 activation [1] -0.245% | outcome [2] | caspase-3 activation [3] -0.0797% | caspase-3 activation [4] -0.23% | outcome [5] | outcome [6] | Potency [7] | outcome [10] | Potency [9]

CC(C)CO
inactive: caspase-3 activation [1] 0.186% | outcome [2] | caspase-3 activation [3] -0.412% | caspase-3 activation [4] -2.74% | outcome [5] | outcome [6] | Potency [7] | Potency [9]

Cc1ccc(N(C)C)cc1
inactive: caspase-3 activation [1] 0.102% | outcome [2] | caspase-3 activation [3] -1.01% | caspase-3 activation [4] -0.882% | outcome [5] | outcome [6] | Potency [7] | Potency [8] | Potency [9]

O=[N+]([O-])c1c(Cl)cc(Cl)cc1Cl
inactive: caspase-3 activation [1] -0.0612% | outcome [2] | caspase-3 activation [3] 0.356% | caspase-3 activation [4] -0.873% | outcome [5] | outcome [6] | Potency [7] | Potency [9]

CCNc1ccccc1
inactive: caspase-3 activation [1] -0.0326% | outcome [2] | caspase-3 activation [3] -0.349% | caspase-3 activation [4] -0.687% | outcome [5] | outcome [6] | Potency [7] | Potency [8] | Potency [9]

Nc1ccc(Cl)cc1[N+](=O)[O-]
inactive: caspase-3 activation [1] 0.0963% | outcome [2] | caspase-3 activation [3] -0.0414% | caspase-3 activation [4] 1.61% | outcome [5] | outcome [6] | Potency [7] | Potency [9]
